Here are results for 19 molecules from PubChem BioAssay (EPA / NIEHS).

Structures are written as SMILES. Results filed as inconclusive are left out. The source made the active and inactive calls. Rule for the calls: active = hit-call score of the fitted dose curve at least 0.9, where 1 is the maximum; inconclusive = response in the unintended direction; inactive = score below 0.9.

Assay [1] deals with Tyrosine-protein phosphatase non-receptor type 14 (Homo sapiens) (UniProt Q15678). Nature of the assay: NVS_ENZ_hPTPN14: NovaScreen (NVS) Enzymatic Assay for human Protein Tyrosine Phosphatase Non-receptor Type 14 (PTPN14) (AID 2283206). The method in brief: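 Fluorescent substrate turnover by recombinant human PTPN14 was measured 0.5 h after compound addition, with substrate and product separated by mobility shift. Single-point screening at 25 uM, then concentration-response up to 50 uM for chemicals meeting threshold (e.g., 30% inhibition).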

Assay [2] deals with human Protein Tyrosine Phosphatase Non-receptor Type 2 (PTPN2), PTPN2 (gene 5771) (UniProt P17706). Nature of the assay: NVS_ENZ_hPTPN2: NovaScreen (NVS) Enzymatic Assay for human Protein Tyrosine Phosphatase Non-receptor Type 2 (PTPN2) (AID 2283207). The method in brief:
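Activity measured as fluorescence after mobility-shift separation of substrate and product, 1 h after compound. Duplicate single-point 25 uM primary testing, concentration series for actives; inhibition scored as signal loss relative to DMSO baseline.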

The target of assay [3] is human Protein Tyrosine Phosphatase Non-receptor Type 9 (PTPN9), PTPN9 (gene 5780) (UniProt P43378). Nature of the assay: NVS_ENZ_hPTPN9: NovaScreen (NVS) Enzymatic Assay for human Protein Tyrosine Phosphatase Non-receptor Type 9 (PTPN9) (AID 2283209). The gist of the method:
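Sf9-expressed enzyme in a cell-free assay, fluorescence read 1.33 h after dosing with mobility-shift separation of substrate and product. Tested at 25 uM in duplicate, then up to 50 uM; signal loss versus DMSO.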

Assay [4] deals with human Protein Tyrosine Phosphatase Receptor Type M (PTPRM), PTPRM (gene 5797) (UniProt P28827). Nature of the assay: NVS_ENZ_hPTPRM: NovaScreen (NVS) Enzymatic Assay for human Protein Tyrosine Phosphatase Receptor Type M (PTPRM) (AID 2283215). The gist of the method: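 Read-out is fluorescence after electrophoretic separation of substrate and product, taken 1.33 h post-dosing with recombinant enzyme. Compounds screened at 25 uM in duplicate, then concentration series for actives; activity as signal loss relative to DMSO.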

In assay [5] the target is human Sirtuin 2 (SIRT2), SIRT2 (gene 22933) (UniProt Q8IXJ6). Nature of the assay: NVS_ENZ_hSIRT2: NovaScreen (NVS) Enzymatic Assay for human Sirtuin 2 (SIRT2) (AID 2283217). The method in brief:
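Single-point duplicate screen at 25 uM, then concentration-response (max 50 uM) for chemicals passing threshold. Enzyme activity of recombinant human SIRT2 measured after 1 hr by fluorescence with mobility-shift separation of product; DMSO baseline.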

Assay [6] deals with human Sirtuin 1 (SIRT1), SIRT1 (gene 23411) (UniProt Q96EB6). The experiment in a line: NVS_ENZ_hSIRT1: NovaScreen (NVS) Enzymatic Assay for human Sirtuin 1 (SIRT1) (AID 2283219). The method in brief: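 Cell-free recombinant SIRT1 with a fluorescent substrate; substrate and product separated by electrophoretic mobility shift and read by fluorescence intensity, 1 h after dosing. Primary screen at 25 uM in duplicate; hits re-run in concentration-response up to 50 uM, relative to DMSO.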

Assay [7] has as its target human Sirtuin 3 (SIRT3), SIRT3 (gene 23410) (UniProt Q9NTG7). The experiment in a line: NVS_ENZ_hSIRT3: NovaScreen (NVS) Enzymatic Assay for human Sirtuin 3 (SIRT3) (AID 2283222). The gist of the method: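 Cell-free enzyme assay with recombinant protein and fluorescent substrate, product separated by electrophoretic mobility shift; read 1 hour after dosing. Screened in duplicate at 25 uM, then singleton concentration-response up to 50 uM; loss of signal versus DMSO.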

The target in assay [8] is rat Adenylate Cyclase, Forskolin Stimulated, Adcy5 (gene 64532) (UniProt Q04400). Nature of the assay: NVS_ENZ_rACFSKBinding: NovaScreen (NVS) Enzymatic Assay for rat Adenylate Cyclase, Forskolin Stimulated (AID 2283232). The gist of the method:
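Chemicals were first tested at 25 uM in duplicate, then hits run as concentration series with top concentration 50 uM. Enzyme source was rat forebrain membranes; radiometric filter read-out after 1 h, referenced to DMSO.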

In assay [9] the target is human Protein Tyrosine Phosphatase Receptor Type F (PTPRF), PTPRF (gene 5792) (UniProt P10586). Nature of the assay: NVS_ENZ_hPTPRF: NovaScreen (NVS) Enzymatic Assay for human Protein Tyrosine Phosphatase Receptor Type F (PTPRF) (AID 2283213). The gist of the method: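 Cell-free fluorescence enzyme assay with recombinant protein and substrate; product separated by electrophoretic mobility shift. Read 1 h after dosing, single 25 uM duplicate screen, then concentration-response up to 50 uM; loss of signal vs DMSO.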

Assay [10] concerns the target human Raf-1 Proto-Oncogene, serine/threonine Kinase (RAF1), RAF1 (gene 5894) (UniProt P04049). The experiment in a line: NVS_ENZ_hRAF1: NovaScreen (NVS) Enzymatic Assay for human Raf-1 Proto-Oncogene, serine/threonine Kinase (RAF1) (AID 2283216). The method in brief:
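Single-point screening at 25 uM (duplicate), followed by singleton concentration-response to 50 uM maximum for chemicals exceeding threshold. Enzyme activity from fluorescent substrate-product mobility-shift separation after 1 h, relative to DMSO.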

Assay [11] concerns the target rabbit Imidazoline 2 Central (I2C), CKB (gene 100009085) (UniProt P00567). Nature of the assay: NVS_ENZ_rabI2C: NovaScreen (NVS) Enzymatic Assay for rabbit Imidazoline 2 Central (I2C) (AID 2283228). The gist of the method: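 Rabbit brain membranes, cell-free; readout by filter-based scintillation counting 1.5 hours after dosing, loss of signal vs DMSO. Initial duplicate test at 25 uM, then concentration-response with 50 uM top concentration.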

The target of assay [12] is human Tyrosine Protein Kinase Receptor Tie-2 (Tie2), TEK (gene 7010) (UniProt Q02763). Nature of the assay: NVS_ENZ_hTie2: NovaScreen (NVS) Enzymatic Assay for human Tyrosine Protein Kinase Receptor Tie-2 (Tie2) (AID 2283225). The method in brief: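 Substrate and product were separated by mobility shift and detected by fluorescence after a 1-hour reaction with recombinant Tie2. Chemicals passing a 25 uM single-point screen were titrated to a maximum of 50 uM. Results were normalized to DMSO baseline.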
human Tyrosine Protein Kinase Receptor Tie-2 (Tie2), TEK (gene 7010), sequence (Q02763 whole entry, looked up): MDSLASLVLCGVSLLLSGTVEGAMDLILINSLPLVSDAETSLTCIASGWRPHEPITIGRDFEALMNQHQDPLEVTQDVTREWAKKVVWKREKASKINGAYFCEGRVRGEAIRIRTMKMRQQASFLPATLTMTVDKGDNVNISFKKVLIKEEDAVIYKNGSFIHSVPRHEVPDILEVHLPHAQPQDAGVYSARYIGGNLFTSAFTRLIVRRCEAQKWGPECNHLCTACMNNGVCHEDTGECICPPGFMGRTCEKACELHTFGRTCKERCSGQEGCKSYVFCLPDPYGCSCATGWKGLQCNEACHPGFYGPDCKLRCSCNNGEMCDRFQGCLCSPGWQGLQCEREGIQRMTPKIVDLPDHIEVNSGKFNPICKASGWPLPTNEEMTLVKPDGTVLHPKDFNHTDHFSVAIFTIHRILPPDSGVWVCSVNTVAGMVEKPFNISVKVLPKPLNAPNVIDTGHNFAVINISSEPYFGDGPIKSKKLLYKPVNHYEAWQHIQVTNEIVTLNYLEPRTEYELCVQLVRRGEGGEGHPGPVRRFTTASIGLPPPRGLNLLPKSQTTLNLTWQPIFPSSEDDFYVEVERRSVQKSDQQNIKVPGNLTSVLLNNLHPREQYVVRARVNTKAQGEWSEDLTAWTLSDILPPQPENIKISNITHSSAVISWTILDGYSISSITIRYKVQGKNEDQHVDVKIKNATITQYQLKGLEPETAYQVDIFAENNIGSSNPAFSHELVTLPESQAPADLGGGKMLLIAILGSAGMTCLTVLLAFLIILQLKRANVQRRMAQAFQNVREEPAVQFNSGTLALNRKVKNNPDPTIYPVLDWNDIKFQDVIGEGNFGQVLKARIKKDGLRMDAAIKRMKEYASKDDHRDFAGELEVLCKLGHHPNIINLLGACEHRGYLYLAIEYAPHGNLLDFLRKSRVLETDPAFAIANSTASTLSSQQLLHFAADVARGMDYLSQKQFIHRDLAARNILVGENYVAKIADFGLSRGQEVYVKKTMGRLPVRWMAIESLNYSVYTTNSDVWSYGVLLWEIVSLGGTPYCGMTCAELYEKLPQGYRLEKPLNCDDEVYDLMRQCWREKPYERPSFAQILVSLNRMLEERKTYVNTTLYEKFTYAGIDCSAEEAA

Assay [13] concerns the target human Tropomyosin Receptor Kinase A (TRKA), NTRK1 (gene 4914) (UniProt P04629). The experiment in a line: NVS_ENZ_hTrkA: NovaScreen (NVS) Enzymatic Assay for human Tropomyosin Receptor Kinase A (TRKA) (AID 2283224). The gist of the method:
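Compounds were screened at 25 uM in duplicate, then concentration series to a 50 uM top for those meeting threshold (e.g. 30% inhibition). Enzyme was recombinant human TrkA, incubated 1 h. Product formation was quantified by fluorescence after mobility-shift separation.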

Assay [14] deals with human SRC Proto-Oncogene, Non-receptor Tyrosine Kinase (SRC), SRC (gene 6714) (UniProt P12931). The experiment in a line: NVS_ENZ_hSRC: NovaScreen (NVS) Enzymatic Assay for human SRC Proto-Oncogene, Non-receptor Tyrosine Kinase (SRC) (AID 2283223). The method in brief: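 Compounds passing 30% inhibition at 25 uM (duplicate) were titrated to a top concentration of 50 uM. Enzyme activity read by fluorescence with mobility-shift substrate/product separation after 1 h; DMSO baseline.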
human SRC Proto-Oncogene, Non-receptor Tyrosine Kinase (SRC), SRC (gene 6714), sequence (P12931 whole entry, looked up): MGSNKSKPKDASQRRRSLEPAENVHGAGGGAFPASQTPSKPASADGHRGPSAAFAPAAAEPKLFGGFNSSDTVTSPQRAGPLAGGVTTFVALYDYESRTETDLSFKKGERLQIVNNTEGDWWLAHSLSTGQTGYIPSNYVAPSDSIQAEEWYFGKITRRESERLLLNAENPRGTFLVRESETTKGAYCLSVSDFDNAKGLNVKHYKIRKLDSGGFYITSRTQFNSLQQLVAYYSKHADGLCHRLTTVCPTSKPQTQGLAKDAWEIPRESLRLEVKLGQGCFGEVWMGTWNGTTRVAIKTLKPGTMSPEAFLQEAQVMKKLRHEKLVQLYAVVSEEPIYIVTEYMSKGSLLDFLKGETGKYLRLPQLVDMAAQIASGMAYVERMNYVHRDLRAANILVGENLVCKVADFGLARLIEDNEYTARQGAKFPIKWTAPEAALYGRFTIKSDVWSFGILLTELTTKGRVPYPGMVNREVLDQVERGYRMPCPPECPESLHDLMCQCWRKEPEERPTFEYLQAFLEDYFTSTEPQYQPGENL

The target in assay [15] is human Rho Associated Coiled-coil Containing Protein Kinase 1 (ROCK1), ROCK1 (gene 6093) (UniProt Q13464). Nature of the assay: NVS_ENZ_hROCK1: NovaScreen (NVS) Enzymatic Assay for human Rho Associated Coiled-coil Containing Protein Kinase 1 (ROCK1) (AID 2283214). The gist of the method:
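Compounds first run in duplicate at 25 uM against recombinant human ROCK1, then followed in concentration series. Kinase activity was read 1 h post-dosing by fluorescence with mobility-shift separation, as signal loss relative to DMSO.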

Assay [16] concerns the target human Vascular Endothelial Growth Factor Receptor 2 (VEGFR2), KDR (gene 3791) (UniProt P35968). The experiment in a line: NVS_ENZ_hVEGFR2: NovaScreen (NVS) Enzymatic Assay for human Vascular Endothelial Growth Factor Receptor 2 (VEGFR2) (AID 2283230). The gist of the method:
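Cell-free recombinant VEGFR2 kinase, fluorescent substrate with electrophoretic mobility-shift separation; read 1 h after dosing. Screened at 25 uM in duplicate, hits to concentration-response up to 50 uM; loss-of-signal versus DMSO.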

Assay [17] has as its target human Vascular Endothelial Growth Factor Receptor 3 (VEGFR3), FLT4 (gene 2324) (UniProt P35916). Nature of the assay: NVS_ENZ_hVEGFR3: NovaScreen (NVS) Enzymatic Assay for human Vascular Endothelial Growth Factor Receptor 3 (VEGFR3) (AID 2283229). The gist of the method: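 Chemicals first run in duplicate at 25 uM, with actives re-tested in concentration series to a top of 50 uM. Recombinant VEGFR3 activity measured after 1 h via fluorescence with mobility-shift product separation; inhibition fitted relative to DMSO.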

For assay [18], the target named is human Protein Tyrosine Phosphatase Receptor Type B (PTPRB), PTPRB (gene 5787) (UniProt P23467). Nature of the assay: NVS_ENZ_hPTPRB: NovaScreen (NVS) Enzymatic Assay for human Protein Tyrosine Phosphatase Receptor Type B (PTPRB) (AID 2283211). The method in brief:
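Recombinant human PTPRB with a fluorescent substrate, product separated by electrophoretic mobility shift; read 1 h after dosing. Primary screen in duplicate at 25 uM; actives then retested in concentration series; loss of signal versus DMSO.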

human Sirtuin 3 (SIRT3), SIRT3 (gene 23410), sequence (Q9NTG7 whole entry, looked up): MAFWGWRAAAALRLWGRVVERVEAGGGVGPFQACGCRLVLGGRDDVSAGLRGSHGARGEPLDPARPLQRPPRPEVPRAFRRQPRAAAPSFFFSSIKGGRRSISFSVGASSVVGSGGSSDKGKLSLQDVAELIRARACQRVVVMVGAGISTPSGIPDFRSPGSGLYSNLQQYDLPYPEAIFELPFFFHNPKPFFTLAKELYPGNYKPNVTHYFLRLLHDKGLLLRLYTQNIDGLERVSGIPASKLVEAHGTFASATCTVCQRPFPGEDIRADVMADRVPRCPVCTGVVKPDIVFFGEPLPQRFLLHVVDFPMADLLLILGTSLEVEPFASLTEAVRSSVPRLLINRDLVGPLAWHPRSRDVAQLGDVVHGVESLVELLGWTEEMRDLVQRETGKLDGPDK
human Protein Tyrosine Phosphatase Non-receptor Type 2 (PTPN2), PTPN2 (gene 5771), sequence (P17706 whole entry, looked up): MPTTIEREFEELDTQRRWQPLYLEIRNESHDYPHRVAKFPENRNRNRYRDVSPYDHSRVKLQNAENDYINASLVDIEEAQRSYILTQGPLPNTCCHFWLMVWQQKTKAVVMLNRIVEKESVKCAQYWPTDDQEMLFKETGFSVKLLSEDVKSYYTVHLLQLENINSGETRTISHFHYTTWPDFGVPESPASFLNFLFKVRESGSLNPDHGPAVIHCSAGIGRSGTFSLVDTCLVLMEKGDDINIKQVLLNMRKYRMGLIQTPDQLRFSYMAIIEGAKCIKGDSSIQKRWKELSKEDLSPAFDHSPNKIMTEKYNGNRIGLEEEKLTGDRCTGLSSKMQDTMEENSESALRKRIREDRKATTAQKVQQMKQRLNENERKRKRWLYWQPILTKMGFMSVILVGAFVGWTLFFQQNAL
human Rho Associated Coiled-coil Containing Protein Kinase 1 (ROCK1), ROCK1 (gene 6093), sequence (Q13464 whole entry, looked up): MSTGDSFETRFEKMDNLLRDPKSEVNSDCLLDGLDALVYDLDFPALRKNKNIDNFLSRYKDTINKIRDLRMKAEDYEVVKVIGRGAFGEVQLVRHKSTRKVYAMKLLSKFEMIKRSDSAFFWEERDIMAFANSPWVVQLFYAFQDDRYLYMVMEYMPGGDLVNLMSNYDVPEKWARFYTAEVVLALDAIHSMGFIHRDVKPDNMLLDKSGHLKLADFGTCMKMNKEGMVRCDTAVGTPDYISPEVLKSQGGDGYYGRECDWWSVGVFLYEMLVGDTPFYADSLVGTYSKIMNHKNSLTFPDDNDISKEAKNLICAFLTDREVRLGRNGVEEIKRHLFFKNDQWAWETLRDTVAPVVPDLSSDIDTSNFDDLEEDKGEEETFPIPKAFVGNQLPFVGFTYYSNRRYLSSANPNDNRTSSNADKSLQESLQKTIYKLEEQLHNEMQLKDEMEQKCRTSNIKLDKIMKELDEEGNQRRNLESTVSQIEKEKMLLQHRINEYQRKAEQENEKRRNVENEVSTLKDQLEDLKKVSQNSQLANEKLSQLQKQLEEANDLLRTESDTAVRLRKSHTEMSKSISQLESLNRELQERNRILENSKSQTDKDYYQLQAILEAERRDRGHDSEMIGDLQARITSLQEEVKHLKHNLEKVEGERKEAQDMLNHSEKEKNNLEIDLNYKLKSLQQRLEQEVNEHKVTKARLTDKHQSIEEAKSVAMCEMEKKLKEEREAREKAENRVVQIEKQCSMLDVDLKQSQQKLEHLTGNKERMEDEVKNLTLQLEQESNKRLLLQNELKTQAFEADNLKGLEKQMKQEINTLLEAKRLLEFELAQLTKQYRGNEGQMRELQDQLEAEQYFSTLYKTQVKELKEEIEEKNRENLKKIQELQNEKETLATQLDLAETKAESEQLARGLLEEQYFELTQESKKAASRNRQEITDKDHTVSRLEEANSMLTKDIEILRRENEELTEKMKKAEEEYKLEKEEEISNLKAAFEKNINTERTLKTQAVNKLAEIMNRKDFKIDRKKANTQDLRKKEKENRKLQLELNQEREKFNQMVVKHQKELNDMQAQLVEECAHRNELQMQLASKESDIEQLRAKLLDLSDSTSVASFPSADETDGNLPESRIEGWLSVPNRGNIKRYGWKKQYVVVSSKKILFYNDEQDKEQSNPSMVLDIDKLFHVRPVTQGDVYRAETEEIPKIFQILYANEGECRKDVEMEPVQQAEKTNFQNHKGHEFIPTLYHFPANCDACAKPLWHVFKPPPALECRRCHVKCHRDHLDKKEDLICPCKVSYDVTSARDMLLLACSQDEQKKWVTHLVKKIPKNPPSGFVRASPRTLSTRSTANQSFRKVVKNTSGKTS
human Raf-1 Proto-Oncogene, serine/threonine Kinase (RAF1), RAF1 (gene 5894), sequence (P04049 whole entry, looked up): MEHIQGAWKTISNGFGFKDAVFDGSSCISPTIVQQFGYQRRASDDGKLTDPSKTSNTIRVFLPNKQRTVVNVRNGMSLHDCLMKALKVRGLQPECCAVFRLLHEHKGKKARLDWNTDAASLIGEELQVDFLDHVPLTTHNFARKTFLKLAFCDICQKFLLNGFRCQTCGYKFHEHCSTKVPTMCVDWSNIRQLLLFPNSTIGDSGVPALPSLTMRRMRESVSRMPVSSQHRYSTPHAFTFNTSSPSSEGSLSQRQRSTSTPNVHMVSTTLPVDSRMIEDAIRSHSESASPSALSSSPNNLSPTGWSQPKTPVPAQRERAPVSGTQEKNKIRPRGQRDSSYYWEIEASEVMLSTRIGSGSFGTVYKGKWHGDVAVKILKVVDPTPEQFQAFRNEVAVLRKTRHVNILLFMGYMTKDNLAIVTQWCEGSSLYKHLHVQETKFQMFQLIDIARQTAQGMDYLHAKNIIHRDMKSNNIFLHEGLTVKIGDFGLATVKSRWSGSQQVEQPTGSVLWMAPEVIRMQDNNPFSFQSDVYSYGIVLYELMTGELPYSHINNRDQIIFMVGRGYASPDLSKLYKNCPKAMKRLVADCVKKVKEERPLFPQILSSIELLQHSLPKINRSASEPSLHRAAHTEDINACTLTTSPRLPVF
rabbit Imidazoline 2 Central (I2C), CKB (gene 100009085), sequence (P00567 whole entry, looked up): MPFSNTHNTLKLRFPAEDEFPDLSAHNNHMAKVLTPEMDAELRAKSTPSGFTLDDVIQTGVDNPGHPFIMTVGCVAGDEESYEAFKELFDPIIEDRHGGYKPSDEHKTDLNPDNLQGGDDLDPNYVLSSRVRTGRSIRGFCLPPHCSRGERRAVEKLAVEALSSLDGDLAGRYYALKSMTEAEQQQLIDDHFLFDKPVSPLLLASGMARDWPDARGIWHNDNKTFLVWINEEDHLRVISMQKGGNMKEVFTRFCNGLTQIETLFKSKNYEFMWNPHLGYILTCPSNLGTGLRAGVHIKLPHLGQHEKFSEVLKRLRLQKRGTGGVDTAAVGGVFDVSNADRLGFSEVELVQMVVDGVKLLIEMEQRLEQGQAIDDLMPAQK

One may read the AC50 as the concentration giving half of the maximal activity seen. For `O=C1C2CC=CCC2C(=O)N1SC(Cl)(Cl)Cl` (stereo not drawn), the molecule was called inactive in [1], in [3], in [4] and in assay [8]. Besides, the AC50 in assay [2] is 46.9 µM (active); in assay [5] it was 13 µM (active); in [6], 13.3 µM (active); in assay [7], 39.5 µM (active).
For `COP(=S)(OC)SCn1nnc2ccccc2c1=O`, the result in assay [1], in assay [9], in [10] and in assay [8] was inactive.
As for `Cn1c(-c2ccccc2)cc(-c2ccccc2)[n+]1C`, in assay [11], the AC50 was 12 µM (active).
For `CC(C)C1(C)N=C(c2ncccc2C(=O)O)NC1=O` (stereo not drawn), the molecule was called inactive in assay [12].
Turning to `COC(=O)N(C(=O)N1CO[C@@]2(C(=O)OC)Cc3cc(Cl)ccc3C2=N1)c1ccc(OC(F)(F)F)cc1`, in assay [13], the AC50 is 28.7 µM (active).
With `CCCN(CC)CC1COC2(CCC(C(C)(C)C)CC2)O1` (stereo not drawn), the molecule was called inactive in assay [14]. Further, in assay [11], the AC50 is 13 µM (active).
For `CCOP(=S)(OCC)Oc1nc(Cl)n(C(C)C)n1`, the outcome in assay [15] was inactive.
Consider `Nc1c(Cl)c(Cl)nc(C(=O)O)c1Cl`, for which the molecule was called inactive in [12].
Consider `CCN(CC)C(=O)C(C)Oc1cccc2ccccc12` (stereo not drawn), for which the molecule was called inactive in assay [2] and in assay [11].
As to `COc1ccc(-c2ccccc2)cc1NNC(=O)OC(C)C`, in [10], the molecule was classed as inactive.
As to `CCOc1nc(F)cc2nc(S(=O)(=O)Nc3c(Cl)cccc3Cl)nn12`, in assay [9], the outcome was inactive.
Turning to `CCCCOCN(C(=O)CCl)c1c(CC)cccc1CC`, the outcome in assay [15] was inactive.
`COC(=O)c1c(C(F)F)nc(C(F)(F)F)c(C2=NCCS2)c1CC(C)C`: the outcome in [10] was inactive.
As for `Clc1nc(Cl)nc(Nc2ccccc2Cl)n1`, the molecule was classed as inactive in assay [7] and in [16]. The AC50 in [13] was 7.05 µM (active).
Turning to `CS(=O)(=O)c1ccc(C(=O)C2C(=O)CCCC2=O)c([N+](=O)[O-])c1`, the call in [10] and in assay [17] was inactive.
As to `CS(=O)(=O)c1cc(C(F)(F)F)ccc1C(=O)c1cnoc1C1CC1`, the result in assay [1] was inactive.
`CC1(C)C(C=C(Cl)Cl)C1C(=O)OC(C#N)c1cccc(Oc2ccccc2)c1` (stereo not drawn): the molecule was classed as inactive in assay [10], in assay [7] and in assay [12].
Take `O=c1n(Cl)c(=O)n(Cl)c(=O)n1Cl`: in [18], the result was inactive.
As for `CCOC(=O)C(C)OC(=O)c1cc(Oc2ccc(C(F)(F)F)cc2Cl)ccc1[N+](=O)[O-]` (stereo not drawn), the call in assay [2], in [15] and in assay [10] was inactive.
